Data reported in PubChem BioAssay (EPA / NIEHS).
Inconclusive results are not listed. Activity calls are given as the source filed them. Rule for the calls: active = hit-call score of the fitted dose curve at least 0.9, where 1 is the maximum; inconclusive = response in the unintended direction; inactive = score below 0.9.

target: human Esterase Plasma (ES), BCHE (gene 590) (UniProt P06276); assay: NVS_ENZ_hES: NovaScreen (NVS) Enzymatic Assay for human Esterase Plasma (ES) (AID 2283157)
Protocol: NVS_ENZ_hES is a biochemical, single-readout assay that uses extracted gene-proteins from Human plasma in a cell-free assay. Measurements were taken 0.25 hour after chemical dosing in a 96-well plate.NVS_ENZ_hES is one of one assay component(s) measured or calculated from the NVS_ENZ_hES assay. It is designed to make measurements of enzyme activity, a form of enzyme reporter, as detected with absorbance signals by Colorimetric technology.Data from the assay component NVS_ENZ_hES was analyzed into 1 assay endpoint. This assay endpoint, NVS_ENZ_hES, was analyzed in the positive analysis fitting direction relative to DMSO as the negative control and baseline of activity. Using a type of enzyme reporter, loss-of-signal activity can be used to understand changes in the enzymatic activity as they relate to the gene BCHE. Furthermore, this assay endpoint can be referred to as a primary readout, because this assay has produced multiple assay endpoints where this one serves a enzymatic activity function. To generalize the intended target to other relatable targets, this assay endpoint is annotated to the esterase intended target family, where the subfamily is pseudocholinesterase.
Binding assays used specific radioligands (tritiated, iodinated) with non-radioactive competitive displacement ligands in agonist or antagonist protocols (as indicated) and various reference compounds and inhibitors to titrate specific binding to receptors and transporters. Most enzyme assays (CYPs, kinases, phosphatases, proteases, HDACs) used recombinant protein and specific substrates (fluorescence mostly, some colorimetric and radioactive) and inhibitors, followed by a biochemical separation of substrate and product. All assays for the biochemical HTS were initially run in duplicate at a single concentration (10 uM for CYP450 assays and 25 uM for all others). Assay-chemical combinations meeting a pre-defined threshold (e.g., 30% inhibition and other criteria defined below) were then run in singleton concentration-response format with maximum concentration of 20 uM for CYPs and 50 uM for all others. Each assay was run with positive and negative controls, and concurrent controls on every plate. The follow-up (secondary) screen tested active chemical-pairs in concentration series, as well as a few additional assays not tested in the primary screen, some selected negative inactives, and several cases re-run in the concentration series for confirmatory purposes.

Chain of human Esterase Plasma (ES), BCHE (gene 590) (P06276 whole entry, looked up): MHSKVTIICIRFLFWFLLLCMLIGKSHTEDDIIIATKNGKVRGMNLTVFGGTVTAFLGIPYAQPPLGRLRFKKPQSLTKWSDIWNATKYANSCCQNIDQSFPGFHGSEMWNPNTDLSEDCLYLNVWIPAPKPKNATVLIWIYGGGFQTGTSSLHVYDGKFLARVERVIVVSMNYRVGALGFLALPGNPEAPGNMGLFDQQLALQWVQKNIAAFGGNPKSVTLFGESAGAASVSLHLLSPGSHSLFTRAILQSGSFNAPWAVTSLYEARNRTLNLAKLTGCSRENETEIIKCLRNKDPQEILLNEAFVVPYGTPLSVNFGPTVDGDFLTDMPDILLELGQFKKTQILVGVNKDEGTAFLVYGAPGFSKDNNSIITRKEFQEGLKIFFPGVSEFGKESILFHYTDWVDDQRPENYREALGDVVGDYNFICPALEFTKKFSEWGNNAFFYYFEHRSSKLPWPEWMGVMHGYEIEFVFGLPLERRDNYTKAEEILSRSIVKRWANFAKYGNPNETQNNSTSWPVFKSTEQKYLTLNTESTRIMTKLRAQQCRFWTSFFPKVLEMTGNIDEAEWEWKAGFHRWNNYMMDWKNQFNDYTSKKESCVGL

outcome, inactive:
Cc1occc1C(=O)Nc1ccc(C(=O)N2CCC(F)(F)/C(=C\C(=O)N3CCC(N4CCCCC4)CC3)c3ccccc32)cc1
O=CCCCC=O
CC/C(=C(/CC)c1ccc(O)cc1)c1ccc(O)cc1
Cc1c2ccccc2c(C)c2c1ccc1ccccc12
COc1cc(C(=O)NC2CCN(C)CC2)ccc1Nc1ncc2c(n1)N(C1CCCC1)CC(F)(F)C(=O)N2C
CCCCOC(=O)c1ccc(O)cc1
C[C@]12CC[C@@H]3c4ccc(O)cc4CC[C@H]3[C@@H]1CC[C@H]2O
c1ccc(C[n+]2cccc3ccccc32)cc1
Oc1ccc2ccccc2c1

AC50, active:
CCN(CC)C(=O)c1cc(S(=O)(=O)Cc2ccccc2)c(N2CCC(c3ccccc3)CC2)cc1N(CC)CCN(C)C 0.0737 µM
COc1cccc([C@H](O)C2CCN(CCc3ccc(F)cc3)CC2)c1OC 18.2 µM
CCN(Cc1cccnc1)C(=O)c1cccc(Cl)c1[C@]1(C)C(=O)N(Cc2ccc(OC)cc2OC)c2ccc(Cl)cc21 16.8 µM
CN(C)C(=O)C1(N2CCCCC2)CCN(CC[C@@]2(c3ccc(Cl)c(Cl)c3)CN(C(=O)c3ccccc3)CCO2)CC1 17.5 µM
CN(C)c1ccc(C(=C2C=CC(=[N+](C)C)C=C2)c2ccc(N(C)C)cc2)cc1 1.62 µM
CCOC(=O)O[C@H](C)OC(=O)c1ccc2c(c1)cc(C(=O)NC1CCN(C(C)C)CC1)n2Cc1cc(-c2ccc(Cl)s2)on1 9.43 µM
COc1ccc2cc(S(=O)(=O)N[C@H](CC(=O)N[C@H](Cc3ccc(CN4[C@H](C)CCC[C@@H]4C)cc3)C(=O)N(C)C(C)C)c3ccc4c(c3)OCO4)ccc2c1 7.52 µM
NCc1cccc(C2CCN(C(=O)c3ccc(C#Cc4ccccc4F)o3)CC2)c1 25 µM
O=C1c2ccccc2C(=O)N1CCc1noc(-c2ccc(CN3CCCCCC3)s2)n1 18.2 µM
Clc1cc(Cl)c2c(c1)N=C1CCCCCN1C2 13.7 µM
